Data taken from PubChem BioAssay (EPA / NIEHS).
Active and inactive are the calls of the source. The calls were made as follows: active = hit-call score of the fitted dose curve at least 0.9, where 1 is the maximum; inactive = score below 0.9.

Legend:
[1] = ATG_CRE_CIS: Attagene CIS-FACTORIAL HepG2 Assay for human cAMP Responsive Element (CRE) binding protein 3 (AID 2282926); conditions: HepG2 CRE cis-reporter, Attagene multiplexed mRNA; actives raise or lower the signal
Procedure, shortened: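 Endogenous CRE-binding activity in HepG2 is reported through a cis-regulated transfected reporter. Following a day of exposure, mRNA levels are determined by reverse transcription PCR and fluorescent fragment analysis; fits run in both directions versus DMSO.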

[2] = biological target: CCAAT/enhancer-binding protein beta (Homo sapiens) (UniProt P17676); assay: ATG_C_EBP_CIS: Attagene CIS-FACTORIAL HepG2 Assay for human CCAAT/Enhancer Binding Protein (C/EBP) beta (AID 2282927); conditions: HepG2 Attagene cis-factorial transcription factor reporter; actives raise or lower the signal
Procedure, shortened: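 HepG2, transient MRTU transfection, 24 h treatment. RT-PCR plus CE fluorescence; DMSO negative control, bidirectional fit.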

[3] = ATG_CMV_CIS: Attagene CIS-FACTORIAL HepG2 Assay for human CMV (Internal Marker) (AID 2282928); conditions: HepG2 CMV promoter reporter, transcription factor profiling; actives raise or lower the signal;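 also: endpoint acts as a background internal control marker rather than a target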
Procedure, shortened: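 Cell system: HepG2, transiently transfected multiple reporter units under cis promoters. Exposure: 24 h. Detection: RT-PCR, FAM labeling, HpaI digestion, capillary electrophoresis. Analysis: bidirectional, DMSO baseline.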

[4] = ATG_DR4_LXR_CIS: Attagene CIS-FACTORIAL HepG2 Assay for human Liver X Receptor (LXR), DR4 submotif (AID 2282929); conditions: HepG2 Attagene DR4 cis-reporter, mRNA transcription; actives raise or lower the signal
Procedure, shortened: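 Fluorescence intensity of labelled reporter cDNA fragments, separated by capillary electrophoresis, gives the signal. HepG2 cells bearing cis-regulated reporter constructs were treated 24 h; activity fitted bidirectionally relative to DMSO negative control.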

[5] = ATG_AP_1_CIS: Attagene CIS-FACTORIAL HepG2 Assay for human Activator Protein 1 (AP-1) (AID 2282931); conditions: HepG2 Attagene cis-factorial AP-1 reporter mRNA; actives raise or lower the signal
Procedure, shortened: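 Multiplexed HepG2 reporter assay, 24 h dosing. mRNA induction detected by RT-PCR plus capillary electrophoresis. Activity fitted in both directions against DMSO.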

[6] = ATG_AP_2_CIS: Attagene CIS-FACTORIAL HepG2 Assay for human Activator Protein 2 (AP-2) (AID 2282932); conditions: HepG2 AP-2 cis-reporter, Attagene transcription factor profiling; actives raise or lower the signal
Procedure, shortened: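 HepG2 cells transiently transfected with cis-element reporter units and exposed for 24 h. Reporter mRNA measured by RT-PCR, FAM labelling, HpaI digestion and capillary electrophoresis. Changes in either direction fitted relative to DMSO.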

[7] = biological target: Transcription factor E2F1 (Homo sapiens) (UniProt Q01094); assay: ATG_E2F_CIS: Attagene CIS-FACTORIAL HepG2 Assay for human E2F Transcription Factor 1 (AID 2282935); conditions: HepG2 Attagene cis-reporter, E2F reporter RNA transcripts; actives raise or lower the signal
Procedure, shortened: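 Endogenous E2F1 activity read through cis-promoter reporter units transfected into HepG2. After 24 h compound treatment, reporter mRNA measured by RT-PCR, HpaI digestion and capillary electrophoresis. Bidirectional fit versus DMSO.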

[8] = ATG_E_Box_CIS: Attagene CIS-FACTORIAL HepG2 Assay for human Enhancer Box (E-box) (AID 2282936); conditions: HepG2 E-box cis-reporter transcription, actives raise or lower the signal
Procedure, shortened: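 HepG2 cells transiently transfected with multiplexed cis-element reporter units, dosed 24 h; reporter mRNA quantified by RT-PCR, 6-FAM labelling, HpaI digestion and capillary electrophoresis. E-box (USF1) signal fitted bidirectionally vs DMSO.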

[9] = ATG_M_61_CIS: Attagene CIS-FACTORIAL HepG2 Assay for M61 Transcription Factor (Internal Marker) (AID 2282937); conditions: HepG2 Attagene CIS-FACTORIAL M61 internal marker reporter; actives raise or lower the signal
Procedure, shortened: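 Endogenous transcription factor activity in HepG2 is read through transiently transfected cis-element reporter units. After 24 h dosing, RNA undergoes reverse transcription, PCR and primer extension with 6-FAM before capillary electrophoresis; DMSO-referenced bidirectional fit.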

[10] = ATG_EGR_CIS: Attagene CIS-FACTORIAL HepG2 Assay for human Early Growth Response 1 (EGR1) (AID 2282938); conditions: HepG2 Attagene CIS-FACTORIAL EGR reporter mRNA; actives raise or lower the signal
Procedure, shortened: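 Activity is taken as induction or loss of reporter mRNA versus DMSO, fitted bidirectionally. Transcripts from cis-regulated reporter units in transiently transfected HepG2 were measured after 24 h by RT-PCR with capillary electrophoresis.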

[11] = ATG_M_19_CIS: Attagene CIS-FACTORIAL HepG2 Assay for M19 Transcription Factor (Internal Marker) (AID 2282939); conditions: HepG2 Attagene CIS-FACTORIAL M19 internal marker reporter; actives raise or lower the signal
Procedure, shortened: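 Transfect HepG2 with MRTU reporter library → dose chemical, 24 h → isolate total RNA, reverse-transcribe with oligo(dT) → PCR, 6-FAM label, HpaI cut (2 h, 37 C) → capillary electrophoresis. Bidirectional fit vs DMSO.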

[12] = ATG_Ets_CIS: Attagene CIS-FACTORIAL HepG2 Assay for human Erythroblast Transformation Specific (ETS) (AID 2282941); conditions: HepG2 ETS cis-reporter transcription, actives raise or lower the signal
Procedure, shortened: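 After transient cis-reporter transfection, HepG2 cells receive test chemical for 24 h. Reporter mRNA levels, measured by RT-PCR and capillary electrophoresis fluorescence, are analysed bidirectionally relative to the DMSO baseline.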

[13] = biological target: Hepatocyte nuclear factor 3-beta (Homo sapiens) (UniProt Q9Y261); assay: ATG_FoxA2_CIS: Attagene CIS-FACTORIAL HepG2 Assay for human Forkhead box A2 (FOXA2) (AID 2282942); conditions: HepG2 cis-reporter transcription factor activity, 24 h; actives raise or lower the signal
Procedure, shortened: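 Reporter transcript induction is measured by fluorescence after capillary electrophoresis of RT-PCR products from HepG2 cells exposed 24 h. Cis-regulated reporter units report endogenous factor activity; curves fitted both directions against DMSO.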

[14] = ATG_FoxO_CIS: Attagene CIS-FACTORIAL HepG2 Assay for human Forkhead box O (FoxO) (AID 2282943); conditions: HepG2 Attagene cis-reporter, FoxO element, mRNA; actives raise or lower the signal
Procedure, shortened: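 Transfected HepG2 reporter cells exposed to test chemical for 24 h; reporter RNA measured by reverse transcription, PCR and fluorescent capillary electrophoresis; curves fitted for increases and decreases against DMSO.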

[15] = ATG_GATA_CIS: Attagene CIS-FACTORIAL HepG2 Assay for human GATA Binding Protein (AID 2282944); conditions: HepG2 GATA cis-element reporter, Attagene multiplex mRNA; actives raise or lower the signal
Procedure, shortened: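 Transient MRTU transfection, HepG2, 24 h compound exposure. Total RNA → oligo(dT) RT → PCR → 6-FAM primer extension → HpaI cut → CE. Bidirectional fit vs DMSO.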

[16] = ATG_GLI_CIS: Attagene CIS-FACTORIAL HepG2 Assay for human Zinc Finger Protein GLI1 (AID 2282945); conditions: HepG2, Attagene cis-factorial reporter mRNA, GLI element; actives raise or lower the signal
Procedure, shortened: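 Transiently transfected HepG2 cells report endogenous transcription factor activity via cis-element-driven reporter units. After 24 h compound exposure, reporter mRNA was measured by RT-PCR with capillary electrophoresis; bidirectional fitting against DMSO baseline.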

[17] = biological target: Retinoic acid receptor alpha (Homo sapiens) (UniProt P10276); assay: ATG_DR5_RAR_CIS: Attagene CIS-FACTORIAL HepG2 Assay for human Retinoic Acid Receptor Alpha (RARE), DR5 submotif (AID 2282934); conditions: HepG2 Attagene cis-factorial RARE DR5 reporter, mRNA; actives raise or lower the signal
Procedure, shortened: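 After 24 h of chemical exposure, transiently transfected HepG2 cells were lysed for total RNA; the DR5-regulated reporter transcript was quantified via RT-PCR and capillary electrophoresis, with activity fitted bidirectionally against DMSO.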

[18] = ATG_BRE_CIS: Attagene CIS-FACTORIAL HepG2 Assay for human Bone Morphogenetic Protein (BMP) Response Element (BRE) (AID 2282933); conditions: HepG2 BMP response element reporter, Attagene transcription factor profiling; actives raise or lower the signal
Procedure, shortened: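 Transient MRTU transfection of human HepG2 liver cells; 24 h compound treatment; total RNA isolated, reverse-transcribed, PCR-amplified, 6-FAM labelled, HpaI-cut, capillary electrophoresis. DMSO = negative control/baseline, bidirectional fit.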

[19] = biological target: Aryl hydrocarbon receptor (Homo sapiens) (UniProt P35869); assay: ATG_Ahr_CIS: Attagene CIS-FACTORIAL HepG2 Assay for human Aryl Hydrocarbon Receptor (Ahr) (AID 2282930); conditions: HepG2 AhR cis-factorial reporter transcription; actives raise or lower the signal
Procedure, shortened: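 Endogenous factor activity is tracked through cis-promoter reporter units transfected into HepG2 cells. Transcript levels at 24 h are read by fluorescent RT-PCR and capillary electrophoresis, with activity in either direction scored relative to DMSO.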

[20] = ATG_ERE_CIS: Attagene CIS-FACTORIAL HepG2 Assay for Estrogen Response Element (ERE) (AID 2282940); conditions: HepG2 ERE cis-reporter, Attagene RNA transcript; actives raise or lower the signal
Procedure, shortened: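 Transient MRTU transfection of human HepG2; cis-element promoters; 24 h dosing; total RNA → RT (oligo dT) → PCR → 6-FAM primer extension → HpaI digest → CE fluorescence. Bidirectional fit, DMSO baseline.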

Measured: outcome

Hepatocyte nuclear factor 3-beta (Homo sapiens), sequence (Q9Y261 whole entry, looked up): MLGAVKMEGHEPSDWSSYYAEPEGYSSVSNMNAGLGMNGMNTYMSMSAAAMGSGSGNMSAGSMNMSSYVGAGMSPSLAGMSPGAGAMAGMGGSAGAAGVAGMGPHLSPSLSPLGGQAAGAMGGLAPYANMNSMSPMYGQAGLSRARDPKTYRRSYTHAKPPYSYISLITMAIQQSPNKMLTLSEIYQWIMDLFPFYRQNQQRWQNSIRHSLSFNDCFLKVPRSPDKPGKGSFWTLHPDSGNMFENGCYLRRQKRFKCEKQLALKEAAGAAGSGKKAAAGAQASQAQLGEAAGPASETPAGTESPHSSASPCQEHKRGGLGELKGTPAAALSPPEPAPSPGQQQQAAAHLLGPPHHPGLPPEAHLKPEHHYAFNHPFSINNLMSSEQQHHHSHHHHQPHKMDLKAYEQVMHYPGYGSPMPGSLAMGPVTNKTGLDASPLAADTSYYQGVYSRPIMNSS
Transcription factor E2F1 (Homo sapiens), sequence (Q01094 whole entry, looked up): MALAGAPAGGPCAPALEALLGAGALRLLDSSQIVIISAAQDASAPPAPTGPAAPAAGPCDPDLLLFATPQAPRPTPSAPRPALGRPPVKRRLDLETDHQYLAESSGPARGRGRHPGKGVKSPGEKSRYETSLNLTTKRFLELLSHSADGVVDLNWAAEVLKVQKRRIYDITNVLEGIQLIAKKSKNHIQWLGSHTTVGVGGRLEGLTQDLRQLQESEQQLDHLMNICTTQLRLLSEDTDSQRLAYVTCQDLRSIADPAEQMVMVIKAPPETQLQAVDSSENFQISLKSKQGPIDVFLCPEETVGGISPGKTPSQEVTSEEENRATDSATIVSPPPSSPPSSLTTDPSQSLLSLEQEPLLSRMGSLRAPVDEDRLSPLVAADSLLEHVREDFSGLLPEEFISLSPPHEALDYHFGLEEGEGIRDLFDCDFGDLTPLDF
CCAAT/enhancer-binding protein beta (Homo sapiens), sequence (P17676 whole entry, looked up): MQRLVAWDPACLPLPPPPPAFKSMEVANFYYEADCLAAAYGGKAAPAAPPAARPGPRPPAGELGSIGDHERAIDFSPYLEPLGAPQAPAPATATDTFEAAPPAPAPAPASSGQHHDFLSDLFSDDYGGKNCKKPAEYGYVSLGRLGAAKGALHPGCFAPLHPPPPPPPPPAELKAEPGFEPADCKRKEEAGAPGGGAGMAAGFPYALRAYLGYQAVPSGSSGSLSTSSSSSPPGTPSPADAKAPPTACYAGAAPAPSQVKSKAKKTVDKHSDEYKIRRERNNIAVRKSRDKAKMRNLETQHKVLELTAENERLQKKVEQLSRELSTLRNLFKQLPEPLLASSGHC
Aryl hydrocarbon receptor (Homo sapiens), sequence (P35869 whole entry, looked up): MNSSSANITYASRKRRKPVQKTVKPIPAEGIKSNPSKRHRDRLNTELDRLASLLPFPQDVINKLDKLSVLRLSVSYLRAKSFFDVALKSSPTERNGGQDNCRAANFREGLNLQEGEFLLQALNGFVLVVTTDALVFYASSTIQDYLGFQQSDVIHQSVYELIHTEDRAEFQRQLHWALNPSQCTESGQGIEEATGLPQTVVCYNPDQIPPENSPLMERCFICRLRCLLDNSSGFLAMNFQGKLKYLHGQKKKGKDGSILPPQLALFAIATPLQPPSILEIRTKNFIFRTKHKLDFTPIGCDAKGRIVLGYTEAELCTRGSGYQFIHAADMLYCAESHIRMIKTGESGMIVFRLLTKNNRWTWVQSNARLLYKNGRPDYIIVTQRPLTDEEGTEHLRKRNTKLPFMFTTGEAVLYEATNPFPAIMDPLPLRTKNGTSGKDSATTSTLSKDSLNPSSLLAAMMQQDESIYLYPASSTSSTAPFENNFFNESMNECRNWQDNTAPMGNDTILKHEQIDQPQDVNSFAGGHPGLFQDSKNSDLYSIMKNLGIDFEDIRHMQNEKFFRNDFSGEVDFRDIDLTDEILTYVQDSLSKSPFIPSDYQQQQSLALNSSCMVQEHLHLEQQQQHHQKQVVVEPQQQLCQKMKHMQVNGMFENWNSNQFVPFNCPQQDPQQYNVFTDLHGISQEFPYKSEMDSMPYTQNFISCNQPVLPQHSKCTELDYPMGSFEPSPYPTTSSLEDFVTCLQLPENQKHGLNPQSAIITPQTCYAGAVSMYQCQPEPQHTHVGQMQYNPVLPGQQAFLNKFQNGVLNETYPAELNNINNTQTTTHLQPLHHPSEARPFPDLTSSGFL
Retinoic acid receptor alpha (Homo sapiens), sequence (P10276 whole entry, looked up): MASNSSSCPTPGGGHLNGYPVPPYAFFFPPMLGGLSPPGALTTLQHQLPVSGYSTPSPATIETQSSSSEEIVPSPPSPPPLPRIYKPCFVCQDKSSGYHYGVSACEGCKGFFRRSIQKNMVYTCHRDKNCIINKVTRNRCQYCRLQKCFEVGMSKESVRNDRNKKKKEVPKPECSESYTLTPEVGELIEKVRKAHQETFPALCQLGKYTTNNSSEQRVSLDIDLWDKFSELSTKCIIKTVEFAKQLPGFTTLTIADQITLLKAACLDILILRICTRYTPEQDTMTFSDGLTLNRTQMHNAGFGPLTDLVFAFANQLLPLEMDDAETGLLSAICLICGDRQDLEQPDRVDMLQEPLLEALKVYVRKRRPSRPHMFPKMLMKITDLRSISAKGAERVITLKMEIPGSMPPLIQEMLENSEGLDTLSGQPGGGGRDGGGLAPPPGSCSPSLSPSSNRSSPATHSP

CCCCCCCCC=O
inactive: [1] | [2] | [3] | [4] | [5] | [6] | [7] | [8] | [9] | [10] | [11] | [12] | [13] | [14] | [15] | [16]

O=C(O)c1cn(-c2ccc(F)cc2)c2cc(N3CCNCC3)c(F)cc2c1=O
inactive: [1] | [2] | [3] | [4] | [5] | [6] | [17] | [7] | [9] | [10] | [11] | [12] | [14] | [15] | [16]

COc1cc(C(C)(C)C)c(O)c(C(C)(C)C)c1
inactive: [1] | [2] | [3] | [4] | [5] | [6] | [18] | [7] | [8] | [9] | [10] | [11] | [12] | [13] | [14] | [15] | [16]

CC(=O)/C=C/C1=C(C)CCCC1(C)C
inactive: [1] | [2] | [3] | [4] | [5] | [6] | [18] | [7] | [9] | [10] | [11] | [12] | [13] | [14] | [15] | [16]

S=C(S)NCCNC(=S)S
inactive: [1] | [2] | [3] | [4] | [19] | [6] | [18] | [7] | [8] | [9] | [10] | [12] | [14] | [15] | [16]

CC(c1cc2ccccc2s1)N(O)C(N)=O (stereo not given)
inactive: [1] | [2] | [3] | [4] | [5] | [6] | [18] | [7] | [8] | [9] | [10] | [12] | [13] | [14] | [15] | [16]

CN(CCOc1ccc(CC2SC(=O)NC2=O)cc1)c1ccccn1 (stereo not given)
inactive: [1] | [2] | [3] | [4] | [5] | [6] | [18] | [7] | [9] | [10] | [12] | [13] | [14] | [16]

CCCCCC(=O)OCCc1ccccc1
inactive: [1] | [2] | [3] | [4] | [19] | [6] | [18] | [7] | [8] | [9] | [10] | [20] | [12] | [13] | [14] | [15]
